Inconclusive results are not listed. The source made the active and inactive calls. Calls come from the whole dose curve; as a rule, active = well fitted cell-killing curve with a large enough effect; inconclusive = small, poorly fitted or top-dose-only effect, or effect the other way; inactive = flat fitted curve, though single readings scatter. Where a SMILES comes first, the peptide text is derived from it. [ ]: non-standard residue; d: D form. 2Abz = Nc1ccccc1C(=O)O
How the values were obtained:
Assay in all cases: Primary qHTS to identify gynecologic anti-cancer compounds using libraries of approved drugs and bioactive compounds (AID 1345084); note: nearly all actives have a fitted effect of over 55% in size
CAOV3 = details: Gynecologic cancer cell panel viability, ATPlite luminescence, 48 h; series mostly up to 57.5 µM
Procedure, shortened: (§1)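 48 h compound exposure at 37 C, 5% CO2; five-point qHTS. ATPlite luminescence readout of cell ATP.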

CASKI = details: Gynecologic cancer cell panel viability, ATPlite luminescence, 48 h; series mostly up to 57.5 µM
Procedure, shortened: as §1

Es-2 = details: Gynecologic cancer cell panel viability, ATPlite luminescence, 48 h; series mostly up to 57.5 µM
Procedure, shortened: as §1

HeLa = details: Gynecologic cancer cell panel viability, ATPlite luminescence, 48 h; series mostly up to 57.5 µM
Procedure, shortened: as §1

Hek293T = details: Gynecologic cancer cell panel viability, ATPlite luminescence, 48 h, control line for the selectivity index; series mostly up to 57.5 µM
Procedure, shortened: as §1

JEG-3 = details: Gynecologic cancer cell panel viability, ATPlite luminescence, 48 h; series mostly up to 57.5 µM
Procedure, shortened: as §1

OV90 = details: Gynecologic cancer cell panel viability, ATPlite luminescence, 48 h; series mostly up to 57.5 µM
Procedure, shortened: as §1

PA-1 = details: Gynecologic cancer cell panel viability, ATPlite luminescence, 48 h; series mostly up to 57.5 µM
Procedure, shortened: as §1

SKOV3 = details: Gynecologic cancer cell panel viability, ATPlite luminescence, 48 h; series mostly up to 57.5 µM
Procedure, shortened: as §1

Tov-21-G = details: Gynecologic cancer cell panel viability, ATPlite luminescence, 48 h; series mostly up to 57.5 µM
Procedure, shortened: as §1

Tov112D = details: Gynecologic cancer cell panel viability, ATPlite luminescence, 48 h; series mostly up to 57.5 µM
Procedure, shortened: as §1
% is set by controls: 0 for no effect and ±100 for the full control effect.

CCn1cc(C2=NOC(C(=O)Nc3c(C)n(C)n(-c4ccccc4)c3=O)C2)c(C)n1 (centres undefined)
inactive: Potency (CAOV3) | Potency (CASKI) | Potency (Es-2) | Potency (HeLa) | Potency (Hek293T) | Potency (JEG-3) | Potency (OV90) | Potency (PA-1) | Potency (SKOV3) | Potency (Tov-21-G) | Potency (Tov112D)

COCCCNCC1COc2ccccc2O1 (centres undefined)
inactive: Potency (CAOV3) | Potency (CASKI) | Potency (Es-2) | Potency (HeLa) | Potency (Hek293T) | Potency (JEG-3) | Potency (OV90) | Potency (PA-1) | Potency (SKOV3) | Potency (Tov-21-G) | Potency (Tov112D)

CC1=CC[C@]2(C(=O)O[C@@H]3O[C@H](CO[C@@H]4O[C@H](CO)[C@@H](O[C@@H]5O[C@@H](C)[C@H](O)[C@@H](O)[C@H]5O)[C@H](O)[C@H]4O)[C@@H](O)[C@H](O)[C@H]3O)CC[C@]3(C)C(CCC4[C@@]5(C)C[C@@H](O)[C@H](O)[C@@](C)(CO)C5CC[C@]43C)C2C1C (some centres undefined)
inactive: activity change, negative = cytotoxicity (CAOV3) 6.14% [at 11.6 µM] | activity change, negative = cytotoxicity (CASKI) 4.37% [at 11.6 µM] | activity change, negative = cytotoxicity (Es-2) 6.73% [at 11.6 µM] | activity change, negative = cytotoxicity (HeLa) 3.93% [at 11.6 µM] | activity change, negative = cytotoxicity (Hek293T) -4.38% [at 11.6 µM] | activity change, negative = cytotoxicity (JEG-3) -1.63% [at 11.6 µM] | activity change, negative = cytotoxicity (OV90) 6.64% [at 11.6 µM] | activity change, negative = cytotoxicity (PA-1) 10.1% [at 11.6 µM] | activity change, negative = cytotoxicity (SKOV3) -2.91% [at 11.6 µM] | activity change, negative = cytotoxicity (Tov-21-G) 4.72% [at 11.6 µM] | activity change, negative = cytotoxicity (Tov112D) -1.58% [at 11.6 µM]

NC(Cc1c[nH]c2ccccc12)C(=O)NC(CCC(=O)O)C(=O)O (centres undefined)
inactive: Potency (CAOV3) | Potency (CASKI) | Potency (Es-2) | Potency (HeLa) | Potency (Hek293T) | Potency (JEG-3) | Potency (OV90) | Potency (PA-1) | Potency (SKOV3) | Potency (Tov-21-G) | Potency (Tov112D)

C[C@@H]1O[C@@H](O[C@H]2[C@H](O[C@H]3CC[C@@]4(C)C(CC[C@]5(C)C4CC=C4[C@@H]6CC(C)(C)CC[C@]6(C(=O)O)CC[C@]45C)[C@]3(C)CO)OC[C@H](O)[C@@H]2O)[C@H](O)[C@H](O[C@@H]2OC[C@@H](O)[C@H](O)[C@H]2O)[C@H]1O (some centres undefined)
inactive: activity change, negative = cytotoxicity (CAOV3) -8% [at 11.6 µM] | activity change, negative = cytotoxicity (CASKI) -1.75% [at 11.6 µM] | activity change, negative = cytotoxicity (Es-2) -1.5% [at 11.6 µM] | activity change, negative = cytotoxicity (HeLa) 14.3% [at 11.6 µM] | activity change, negative = cytotoxicity (Hek293T) -9.01% [at 11.6 µM] | activity change, negative = cytotoxicity (JEG-3) -2.58% [at 11.6 µM] | activity change, negative = cytotoxicity (OV90) -5.88% [at 11.6 µM] | activity change, negative = cytotoxicity (PA-1) -2.5% [at 11.6 µM] | activity change, negative = cytotoxicity (SKOV3) -0.901% [at 11.6 µM] | activity change, negative = cytotoxicity (Tov-21-G) -4.57% [at 11.6 µM] | activity change, negative = cytotoxicity (Tov112D) 4.64% [at 11.6 µM]

COc1c(C)c(C(=O)c2ccc(N)c(C(=O)O)c2)n2ccccc12
inactive: Potency (CAOV3) | Potency (CASKI) | Potency (Es-2) | Potency (HeLa) | Potency (Hek293T) | Potency (JEG-3) | Potency (OV90) | Potency (PA-1) | Potency (SKOV3) | Potency (Tov-21-G) | Potency (Tov112D)

CCNC(=O)CCC/C=C\C[C@@H]1[C@@H](/C=C/C(O)CCc2ccccc2)[C@@H](O)C[C@@H]1O (some centres undefined)
inactive: Potency (CAOV3) | Potency (CASKI) | Potency (Es-2) | Potency (HeLa) | Potency (Hek293T) | Potency (JEG-3) | Potency (OV90) | Potency (PA-1) | Potency (SKOV3) | Potency (Tov-21-G) | Potency (Tov112D)

C=C1[C@H]2[C@H](O[C@@H]3O[C@H](COC(=O)/C=C/c4cc(OC)c(O)c(OC)c4)[C@@H](O)[C@H](O)[C@H]3O)OC=C(C(=O)O)[C@H]2C[C@@H]1O
inactive: Potency (CAOV3) | Potency (CASKI) | Potency (Es-2) | Potency (HeLa) | Potency (Hek293T) | Potency (JEG-3) | Potency (OV90) | Potency (PA-1) | Potency (SKOV3) | Potency (Tov-21-G) | Potency (Tov112D)

CC1=CC(=O)OC(C)(CC(C)(O)C(=O)O)C1 (centres undefined)
inactive: Potency (CAOV3) | Potency (CASKI) | Potency (Es-2) | Potency (HeLa) | Potency (Hek293T) | Potency (JEG-3) | Potency (OV90) | Potency (PA-1) | Potency (SKOV3) | Potency (Tov-21-G) | Potency (Tov112D)

CC1=CC(=O)CC(C)(C)C1CCC(C)OC1OC(COC(=O)c2cc(O)c(O)c(O)c2)C(O)C(O)C1O (centres undefined)
inactive: Potency (CAOV3) | Potency (CASKI) | Potency (Es-2) | Potency (HeLa) | Potency (Hek293T) | Potency (JEG-3) | Potency (OV90) | Potency (PA-1) | Potency (SKOV3) | Potency (Tov-21-G) | Potency (Tov112D)

COc1ccc([C@H]2Cc3cccc(O)c3C(=O)O2)cc1
inactive: Potency (CAOV3) | Potency (CASKI) | Potency (Es-2) | Potency (HeLa) | Potency (Hek293T) | Potency (JEG-3) | Potency (OV90) | Potency (PA-1) | Potency (SKOV3) | Potency (Tov-21-G) | Potency (Tov112D)

CC(C)CC(=O)OC[C@H]1O[C@@](COC(=O)CC(C)C)(O[C@H]2O[C@H](CO)[C@@H](O)[C@H](O)[C@H]2OC(=O)CC(C)C)[C@@H](OC(=O)CC(C)C)[C@@H]1O
inactive: Potency (CAOV3) | Potency (CASKI) | Potency (Es-2) | Potency (HeLa) | Potency (Hek293T) | Potency (JEG-3) | Potency (OV90) | Potency (PA-1) | Potency (SKOV3) | Potency (Tov-21-G) | Potency (Tov112D)

C[C@@H]1C(=O)O[C@H]2CC34[C@H]5C[C@@H](C(C)(C)C)C36[C@@H](OC(=O)[C@@H]6O)OC4(C(=O)O5)[C@]21O (some centres undefined)
inactive: Potency (CAOV3) | Potency (CASKI) | Potency (Es-2) | Potency (HeLa) | Potency (Hek293T) | Potency (JEG-3) | Potency (OV90) | Potency (PA-1) | Potency (SKOV3) | Potency (Tov-21-G) | Potency (Tov112D)

CCC(C)C1NC(=O)C2CCCN2C(=O)C(C(C)C)NC(=O)c2ccccc2NC(=O)C(Cc2ccc(O)cc2)NC(=O)C(C)NC(=O)C(C(C)O)NC1=O (centres undefined) (cyclo([2Abz]VPITAY); configuration not given here)
inactive: Potency (CAOV3) | Potency (CASKI) | Potency (Es-2) | Potency (HeLa) | Potency (Hek293T) | Potency (JEG-3) | Potency (OV90) | Potency (PA-1) | Potency (SKOV3) | Potency (Tov-21-G) | Potency (Tov112D)

— PubChem BioAssay (NCATS)
